Our source for the growth values is PubChem BioAssay (NCI).

Molecules are shown by their SMILES. Compounds without any hit were thinned out: in the full panel of roughly 83,000, 20% have a hit.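 96-well plates, one dose, 48 hours. Percent growth reported; active if below 10.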 Unmarked numbers belong to inactive results. Activity calls are given as the source filed them.

The assay relates to HL-60(TB) leukemia. Briefly: NCI-60 one-dose screen, 48 h (100 = growth as untreated, 0 = no growth, -100 = all killed). As to conditions: 10 µM unless noted.
Consider `COc1c(Br)cc(C(c2cc(Br)c(OC)c(Br)c2)c2ccccc2C(=O)O)cc1Br`, for which the growth is 91%. The value for `COc1ccc(C(c2cc(OC)c(OC)c(OC)c2)N2CCN(Cc3ccccc3)CC2)cc1` (stereo not given) was 23%; that for `Nc1nccc(OCCO)n1` was 88.5%; that for `Nc1ccn(C2O[C@H](CO)[C@@H](O)[C@H]2O)c(=O)n1` (stereo not given in full) was 99.7%. As to `NC1(N2SC(S)=C3CCCC=C32)CCCCC1`, the growth was 89.6%.

Turning to `CCC(CCNc1cc(OC)cc2cccnc12)CN1C(=O)c2ccccc2C1=O` (stereo not given), the growth is 107%. The value for `CC(=O)/C(=C\c1ccc(Cl)cc1)c1ccccc1` was -16.2% (active). With `CN1CCN(c2ccc3nc(-c4[nH]ncc4Nc4ncnc5[nH]ccc45)[nH]c3c2)CC1`, the growth was -28.6% (active). The value for `CNC(=O)c1cc(Oc2cccc3nc(Nc4ccc(F)c(Cl)c4)ccc23)ccn1` was 31.1%; that for `CC(C)(C)OC(=O)N1CCc2c(sc3ncnc(N/N=C/c4ccccc4Br)c23)C1` was 94.8%; that for `CCOC(=O)c1c(C)nc2c(c1N)CC(=O)N2Cc1ccc(F)cc1` was 83.5%. For the molecule `CC(=O)Oc1ccccc1C(=O)N=C1[Se]CCN1C(=O)c1ccccc1OC(C)=O`, the growth was -34.4% (active). On to `NC(=O)c1ccc(Br)o1`, for which the growth is 96.8%. For the molecule `CC(Cl)(CCl)CS(=O)(=O)c1ccc(Cl)cc1` (stereo not given), the growth was 87.2%.

Turning to `Cc1ccc2c(c1)ncn2-c1ncnc2c1CC(C)c1ccccc1N2C` (stereo not given), the growth was -36.2% (active).

Take `C=CCNC(=S)NNc1ccc([N+](=O)[O-])cn1`: the growth was 87.2%. The value for `O=CN1N=C(c2ccc(F)cc2)CC1c1cccc(Nc2ccnc3cc(C(F)(F)F)ccc23)c1` (stereo not given) was 8.69% (active); that for `CC(C)(C)OC(=O)N1CC(Cn2cc(C(F)(F)F)c3c(Cl)ncnc32)C1` was -67.5% (active); that for `Cn1cc(NC(=O)Nc2cc(C(=O)O)n(C)c2)cc1C(=O)O` was 90.1%. Take `CCCN1CCN(c2ccc3nc(-c4ccc5nc(-c6ccc(OCC)c(OCC)c6)[nH]c5c4)[nH]c3c2)CC1`: the growth was -23.1% (active).

As to `CCN(CC)S(=O)(=O)c1ccc(NC(=O)CSc2nnc(C)n2-c2ccccc2)cc1`, the growth was 132%. The value for `COC1=C(C)C(=O)c2c(c(CCCl)c3n2CCC3OC(C)=O)C1=O` (stereo not given) was 34.2%; that for `COc1ccc(/C=C(\C#N)n2nnc3ccccc32)cc1` was -13% (active). The value for `CCn1c(Sc2nnc(Nc3ccccc3)s2)nc2c1c(=O)n(C)c(=O)n2C` was 113%; that for `CC1(O)CCC2CC3OC3(C)CCC3OC3(C)CCC1C2(C)C` (stereo not given) was 120%.

`O=C(O)c1ccccc1NCc1ccco1`: the growth is 102%. The value for `NC1N=C(SCC(=O)N2CCN(c3cc4c(cc3F)c(=O)c(C(=O)O)cn4C3CC3)CC2)NC(=O)/C1=C/c1ccc(Cl)cc1` (stereo not given) was 102%; that for `CC1(C)NCCC[C@]2(C)[C@H]3CC=C4[C@@H]5C[C@@](C)(CO)CC[C@]5(C)CC[C@@]4(C)[C@]3(C)CC[C@@H]12` was 66.3%; that for `CCCCNC(=O)Oc1ccc(/C(=C(/C)Cc2ccc(OC)cc2)c2ccc(OCCN3CCCC3)cc2)cc1` was 43.9%. Regarding `Clc1ccc2c(NCCNc3nc(-c4ccccc4)cc(-c4ccccc4)n3)ccnc2c1`, the growth was -46.6% (active). For `COc1ccc(-c2nn(-c3cccc(NC(=O)Nc4cccc(C(F)(F)F)c4)c3)cc2-c2ccncc2)cc1Cl` the value was 3.19% (active). Turning to `COc1ccc(Nc2ncc(C#N)c(NCCCNC(=O)C3CCC3)n2)cc1`, the growth is 41%. Regarding `COc1ccc2c(c1)C(=O)/C(=C/c1cccc(OCC(=O)Nc3nc4c(s3)CCCC4)c1)O2`, the growth was -70.8% (active).

With `COc1cc(C2CC(c3ccc(Nc4ccnc5cc(Cl)ccc45)cc3)=NN2C=O)cc(OC)c1OC` (stereo not given), the growth is 19.7%.

As for `COc1cc(/C=C/c2cc(/C=C/c3ccc(O)c(OC)c3)n(-c3ccccc3)c(=O)n2)ccc1O`, the growth is 70.9%.

For `CS(=O)(=O)N(c1cc(-c2ccc3ncnc(Nc4cccc(Cl)c4)c3c2)cnc1Cl)S(C)(=O)=O`, the growth was 8.46% (active). Regarding `CC1(C)C(=O)/C(=C\c2ccco2)C[C@]2(C)[C@H]3CC=C4[C@@H]5C[C@](C)(C(=O)O)CC[C@]5(C)CC[C@@]4(C)[C@]3(C)CC[C@@H]12`, the growth is -21.1% [100 µM] (active).

Turning to `NC(=O)c1ncn([C@@H]2O[C@H](CO)[C@@H](O)[C@H]2O)n1`, the growth is 109%.

As for `COc1ccc(-c2cc(-c3cc(OC)c(OC)c(OC)c3)c(C#N)c(=O)n2CCCCC(=O)NO)cc1`, the growth was 44%. As for `CSC1=Nc2c(c(C)c(-c3ccccc3)n2CCCCl)C2=NC(=O)CN12`, the growth was 27.4%.
